The target in assay [1] is T1, Ephrin type-B receptor 1 (Homo sapiens) (UniProt P54762).
T1 sequence (whole entry): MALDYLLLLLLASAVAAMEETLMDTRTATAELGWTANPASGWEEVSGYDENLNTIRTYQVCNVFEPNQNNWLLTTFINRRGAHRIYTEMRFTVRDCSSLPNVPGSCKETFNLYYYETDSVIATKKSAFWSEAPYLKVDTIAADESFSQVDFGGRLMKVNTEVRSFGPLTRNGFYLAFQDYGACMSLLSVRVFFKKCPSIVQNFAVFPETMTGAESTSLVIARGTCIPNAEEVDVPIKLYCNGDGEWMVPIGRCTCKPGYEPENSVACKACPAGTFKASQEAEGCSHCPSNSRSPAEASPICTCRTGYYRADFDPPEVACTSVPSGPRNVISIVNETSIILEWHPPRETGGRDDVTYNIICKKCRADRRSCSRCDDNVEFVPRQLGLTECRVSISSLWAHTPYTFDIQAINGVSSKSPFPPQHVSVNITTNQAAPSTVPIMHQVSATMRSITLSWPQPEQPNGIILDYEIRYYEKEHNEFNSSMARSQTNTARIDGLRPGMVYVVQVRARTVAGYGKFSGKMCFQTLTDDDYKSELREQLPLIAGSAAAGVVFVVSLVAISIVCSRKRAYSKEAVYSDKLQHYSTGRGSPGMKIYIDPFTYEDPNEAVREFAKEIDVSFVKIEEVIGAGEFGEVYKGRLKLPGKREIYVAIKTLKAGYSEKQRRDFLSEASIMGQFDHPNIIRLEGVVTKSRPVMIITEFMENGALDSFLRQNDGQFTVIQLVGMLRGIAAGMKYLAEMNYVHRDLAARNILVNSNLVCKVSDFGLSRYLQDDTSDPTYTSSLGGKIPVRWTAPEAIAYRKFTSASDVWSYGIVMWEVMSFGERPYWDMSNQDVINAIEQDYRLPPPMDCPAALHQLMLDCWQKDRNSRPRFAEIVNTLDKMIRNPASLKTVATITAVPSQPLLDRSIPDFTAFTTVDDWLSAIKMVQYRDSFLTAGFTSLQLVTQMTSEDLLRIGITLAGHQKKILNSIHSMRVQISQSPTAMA
Particulars: at 10 µM; call rule not given here.

For assay [2], the target named is T2, Ephrin type-B receptor 2 (Homo sapiens) (UniProt P29323).
T2 sequence (whole entry): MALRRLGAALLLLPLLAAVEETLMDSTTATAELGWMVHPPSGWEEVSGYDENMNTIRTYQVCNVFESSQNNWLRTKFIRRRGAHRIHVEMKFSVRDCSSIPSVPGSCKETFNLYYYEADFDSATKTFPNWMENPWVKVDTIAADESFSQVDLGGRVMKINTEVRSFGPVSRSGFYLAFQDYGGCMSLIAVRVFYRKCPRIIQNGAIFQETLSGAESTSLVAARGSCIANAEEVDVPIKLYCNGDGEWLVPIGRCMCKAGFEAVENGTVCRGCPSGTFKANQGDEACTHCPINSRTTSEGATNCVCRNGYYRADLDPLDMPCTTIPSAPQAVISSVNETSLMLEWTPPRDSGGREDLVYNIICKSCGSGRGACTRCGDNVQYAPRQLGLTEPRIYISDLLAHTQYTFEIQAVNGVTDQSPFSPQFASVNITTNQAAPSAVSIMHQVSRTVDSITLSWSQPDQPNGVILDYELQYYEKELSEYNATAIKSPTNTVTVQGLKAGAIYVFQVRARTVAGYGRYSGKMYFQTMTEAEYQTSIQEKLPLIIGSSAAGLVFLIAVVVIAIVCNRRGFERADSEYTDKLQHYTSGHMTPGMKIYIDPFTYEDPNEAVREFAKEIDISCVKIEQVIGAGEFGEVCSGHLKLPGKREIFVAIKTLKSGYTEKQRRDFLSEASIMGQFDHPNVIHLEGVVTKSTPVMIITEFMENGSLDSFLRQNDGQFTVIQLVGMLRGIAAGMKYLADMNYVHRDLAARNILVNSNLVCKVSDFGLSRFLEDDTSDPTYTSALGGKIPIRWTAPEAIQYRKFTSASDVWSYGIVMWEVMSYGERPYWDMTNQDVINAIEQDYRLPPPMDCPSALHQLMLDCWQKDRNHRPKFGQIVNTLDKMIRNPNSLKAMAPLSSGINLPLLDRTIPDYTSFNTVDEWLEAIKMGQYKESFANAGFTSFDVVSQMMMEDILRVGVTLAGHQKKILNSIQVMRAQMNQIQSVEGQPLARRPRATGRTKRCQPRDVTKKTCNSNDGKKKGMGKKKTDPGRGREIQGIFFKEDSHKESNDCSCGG
Particulars: at 1 µM.

Assay [3] addresses T2, Ephrin type-B receptor 2 (Homo sapiens). To be noted: at 10 µM.
The target of assay [4] is T3, Ephrin type-B receptor 3 (Homo sapiens) (UniProt P54753).
T3 sequence (whole entry): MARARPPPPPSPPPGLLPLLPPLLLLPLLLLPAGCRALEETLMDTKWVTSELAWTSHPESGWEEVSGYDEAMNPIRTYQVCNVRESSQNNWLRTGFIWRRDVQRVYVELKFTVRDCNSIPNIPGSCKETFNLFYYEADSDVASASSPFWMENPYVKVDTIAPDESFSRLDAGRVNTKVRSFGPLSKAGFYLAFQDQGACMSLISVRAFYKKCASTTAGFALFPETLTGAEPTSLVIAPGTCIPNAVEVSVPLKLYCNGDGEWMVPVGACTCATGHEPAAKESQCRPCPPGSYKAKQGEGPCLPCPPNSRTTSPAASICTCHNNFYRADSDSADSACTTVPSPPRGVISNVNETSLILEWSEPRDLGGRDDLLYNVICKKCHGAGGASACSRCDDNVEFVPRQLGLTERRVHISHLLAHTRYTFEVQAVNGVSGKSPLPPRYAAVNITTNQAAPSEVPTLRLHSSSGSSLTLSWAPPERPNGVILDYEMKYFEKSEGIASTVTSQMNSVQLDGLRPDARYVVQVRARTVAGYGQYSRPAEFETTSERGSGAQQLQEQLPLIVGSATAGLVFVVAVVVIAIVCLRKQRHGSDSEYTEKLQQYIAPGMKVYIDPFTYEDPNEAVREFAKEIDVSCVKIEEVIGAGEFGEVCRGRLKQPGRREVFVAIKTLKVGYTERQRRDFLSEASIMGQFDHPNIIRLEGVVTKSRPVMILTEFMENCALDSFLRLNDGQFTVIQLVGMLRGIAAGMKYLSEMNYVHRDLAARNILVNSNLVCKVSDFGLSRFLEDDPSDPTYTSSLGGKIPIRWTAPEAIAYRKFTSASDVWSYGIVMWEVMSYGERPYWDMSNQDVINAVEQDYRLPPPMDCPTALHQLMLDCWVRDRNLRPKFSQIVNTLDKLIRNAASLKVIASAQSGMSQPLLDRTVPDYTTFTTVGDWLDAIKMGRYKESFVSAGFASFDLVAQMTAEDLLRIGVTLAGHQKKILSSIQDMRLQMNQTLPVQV
To be noted: at 1 µM.

The target in assay [5] is T3, Ephrin type-B receptor 3 (Homo sapiens). Particulars: at 10 µM.
Assay [6] has as its target T4, Ephrin type-B receptor 4 (Homo sapiens) (UniProt P54760).
T4 sequence (whole entry): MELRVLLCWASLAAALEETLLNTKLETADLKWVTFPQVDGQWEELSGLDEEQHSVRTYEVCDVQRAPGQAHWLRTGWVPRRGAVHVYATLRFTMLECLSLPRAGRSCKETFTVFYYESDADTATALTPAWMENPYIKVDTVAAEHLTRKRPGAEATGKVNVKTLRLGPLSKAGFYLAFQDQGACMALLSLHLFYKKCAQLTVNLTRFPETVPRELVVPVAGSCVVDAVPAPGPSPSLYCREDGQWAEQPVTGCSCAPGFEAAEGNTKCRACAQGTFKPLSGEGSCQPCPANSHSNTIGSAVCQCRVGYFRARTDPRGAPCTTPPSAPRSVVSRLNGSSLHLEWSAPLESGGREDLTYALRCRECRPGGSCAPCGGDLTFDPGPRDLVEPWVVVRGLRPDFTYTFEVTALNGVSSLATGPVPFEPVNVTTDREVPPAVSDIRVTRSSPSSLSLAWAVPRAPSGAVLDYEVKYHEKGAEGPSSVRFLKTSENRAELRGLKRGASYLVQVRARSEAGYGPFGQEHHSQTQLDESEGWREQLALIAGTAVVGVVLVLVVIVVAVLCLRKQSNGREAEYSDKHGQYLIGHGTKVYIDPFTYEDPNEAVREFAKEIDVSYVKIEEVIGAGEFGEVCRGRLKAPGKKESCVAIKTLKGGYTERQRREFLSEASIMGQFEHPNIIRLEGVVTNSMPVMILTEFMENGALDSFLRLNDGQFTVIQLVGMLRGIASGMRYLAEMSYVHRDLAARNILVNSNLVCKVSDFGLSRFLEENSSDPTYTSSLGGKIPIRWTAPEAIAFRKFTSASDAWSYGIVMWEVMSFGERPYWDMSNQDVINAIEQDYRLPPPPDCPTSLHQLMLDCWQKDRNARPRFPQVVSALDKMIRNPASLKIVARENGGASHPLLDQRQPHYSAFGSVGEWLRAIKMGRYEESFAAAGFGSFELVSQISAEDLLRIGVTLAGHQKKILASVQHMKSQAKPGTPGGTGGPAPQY
Particulars: at 1 µM.

Assay [7] addresses T4, Ephrin type-B receptor 4 (Homo sapiens). To be noted: at 10 µM.
In assay [8] the target is Receptor tyrosine-protein kinase erbB-4 (Homo sapiens) (UniProt Q15303). Particulars: at 1 µM.
The target is the same in assay [9]. To be noted: at 10 µM.
Assay [10] concerns the target Focal adhesion kinase 1 (Homo sapiens) (UniProt Q05397). To be noted: at 1 µM.

Each structure is given as a SMILES string.

By residual activity is commonly meant the signal under treatment as a percentage of the control signal.

Receptor tyrosine-protein kinase erbB-4 (Homo sapiens), sequence (Q15303 whole entry): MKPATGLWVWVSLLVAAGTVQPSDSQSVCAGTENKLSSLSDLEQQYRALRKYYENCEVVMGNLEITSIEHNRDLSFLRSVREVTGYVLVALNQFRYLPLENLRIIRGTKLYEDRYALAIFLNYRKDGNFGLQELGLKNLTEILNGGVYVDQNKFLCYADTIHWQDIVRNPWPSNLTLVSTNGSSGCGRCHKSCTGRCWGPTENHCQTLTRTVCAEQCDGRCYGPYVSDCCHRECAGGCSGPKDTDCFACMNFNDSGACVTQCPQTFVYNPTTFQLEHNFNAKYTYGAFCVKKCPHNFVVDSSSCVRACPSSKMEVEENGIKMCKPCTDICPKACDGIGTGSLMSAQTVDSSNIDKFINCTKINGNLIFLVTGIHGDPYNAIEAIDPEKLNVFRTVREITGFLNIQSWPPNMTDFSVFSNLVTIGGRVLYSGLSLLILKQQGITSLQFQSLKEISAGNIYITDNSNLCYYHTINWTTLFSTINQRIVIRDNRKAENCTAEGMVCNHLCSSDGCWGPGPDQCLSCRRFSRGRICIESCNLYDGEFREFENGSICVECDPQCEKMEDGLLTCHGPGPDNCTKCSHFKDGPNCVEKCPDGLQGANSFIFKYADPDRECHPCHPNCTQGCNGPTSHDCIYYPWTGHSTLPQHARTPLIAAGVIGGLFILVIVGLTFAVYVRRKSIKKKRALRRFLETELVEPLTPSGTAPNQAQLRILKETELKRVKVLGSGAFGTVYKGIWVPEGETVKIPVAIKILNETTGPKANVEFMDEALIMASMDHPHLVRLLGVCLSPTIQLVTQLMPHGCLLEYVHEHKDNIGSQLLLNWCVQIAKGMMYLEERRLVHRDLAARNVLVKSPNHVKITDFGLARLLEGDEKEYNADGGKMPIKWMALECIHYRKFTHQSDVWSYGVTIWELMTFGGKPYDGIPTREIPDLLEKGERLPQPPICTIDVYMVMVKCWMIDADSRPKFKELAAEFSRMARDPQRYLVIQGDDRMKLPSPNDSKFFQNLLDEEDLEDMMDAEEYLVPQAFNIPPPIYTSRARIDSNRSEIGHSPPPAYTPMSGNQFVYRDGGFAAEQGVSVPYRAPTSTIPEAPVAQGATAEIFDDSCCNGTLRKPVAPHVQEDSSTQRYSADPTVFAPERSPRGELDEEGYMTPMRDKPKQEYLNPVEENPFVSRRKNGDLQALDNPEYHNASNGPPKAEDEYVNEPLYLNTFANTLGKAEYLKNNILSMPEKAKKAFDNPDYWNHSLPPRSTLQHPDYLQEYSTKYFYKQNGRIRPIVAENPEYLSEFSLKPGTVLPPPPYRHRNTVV
Focal adhesion kinase 1 (Homo sapiens), sequence (Q05397 2-1052 limits assumed): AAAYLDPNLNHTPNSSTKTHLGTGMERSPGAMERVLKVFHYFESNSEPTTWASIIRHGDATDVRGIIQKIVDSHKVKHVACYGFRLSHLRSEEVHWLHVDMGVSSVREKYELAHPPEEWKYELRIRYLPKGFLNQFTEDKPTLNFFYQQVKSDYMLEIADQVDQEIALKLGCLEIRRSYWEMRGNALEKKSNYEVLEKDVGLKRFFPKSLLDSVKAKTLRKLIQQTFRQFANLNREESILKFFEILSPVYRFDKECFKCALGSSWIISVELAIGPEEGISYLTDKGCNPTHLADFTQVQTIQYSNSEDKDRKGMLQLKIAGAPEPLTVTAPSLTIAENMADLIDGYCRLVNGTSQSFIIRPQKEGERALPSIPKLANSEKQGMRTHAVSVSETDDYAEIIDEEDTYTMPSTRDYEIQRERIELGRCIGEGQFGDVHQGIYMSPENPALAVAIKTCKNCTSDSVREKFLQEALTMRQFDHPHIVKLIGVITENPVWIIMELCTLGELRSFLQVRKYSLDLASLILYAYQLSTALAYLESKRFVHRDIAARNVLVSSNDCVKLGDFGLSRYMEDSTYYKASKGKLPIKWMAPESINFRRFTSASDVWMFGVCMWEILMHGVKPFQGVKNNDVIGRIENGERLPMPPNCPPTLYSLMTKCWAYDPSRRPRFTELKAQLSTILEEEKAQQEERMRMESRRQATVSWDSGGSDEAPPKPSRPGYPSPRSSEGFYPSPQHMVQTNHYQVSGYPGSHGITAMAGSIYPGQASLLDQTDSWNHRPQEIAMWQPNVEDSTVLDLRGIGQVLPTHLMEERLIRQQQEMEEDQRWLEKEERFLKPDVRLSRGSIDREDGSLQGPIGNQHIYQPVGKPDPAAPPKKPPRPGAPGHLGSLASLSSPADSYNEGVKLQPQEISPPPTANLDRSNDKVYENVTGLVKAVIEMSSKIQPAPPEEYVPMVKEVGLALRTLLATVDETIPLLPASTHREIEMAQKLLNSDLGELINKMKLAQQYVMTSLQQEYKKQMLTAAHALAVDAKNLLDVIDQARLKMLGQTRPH

Regarding `CCOc1cc2ncnc(Nc3cccc(Br)c3)c2cc1OCC`, the residual activity was 5% in [1]; 46% in assay [2]; 0% in assay [3]; 108% (inactive) in assay [4]; 126% in [5]; 19% in [6]. In addition, the residual activity is -1% in assay [7], 10% in [8], -4% in [9] and 139% in assay [10].

Source of the values: ChEMBL document CHEMBL2218924, “A broad activity screen in support of a chemogenomic map for kinase signalling research and drug discovery” (Biochem J, 2013).
